Assay results: PubChem BioAssay
A number with no mark means an inactive call. Active and inactive are the calls of the source. Rule as the data show it, unless noted: active = inhibition above about 33%; inactive = the rest.

Legend:
[1] = StAR promoter reporter inhibitors, counter-screen for LRH-1 inverse agonist project, cell-based, luminescence, high throughput (AID 651611; in the data active = inhibition above about 28%); conditions: StAR promoter luciferase reporter counterscreen, at 3.6 µM, active compounds read high
[2] = target: Nuclear receptor subfamily 5 group A member 2 (Homo sapiens) (UniProt O00482); test: LRH-1 (NR5A2) inverse agonists, retest, confirmation, cell-based, luminescence (AID 651613; in the data active = inhibition above about 42%;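 also: HEK293T cells co-transfected with LRH-1 and StAR promoter luciferase reporter; 0% = vehicle wells and 100% = parental cells lacking receptor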); conditions: cell-based LRH-1 luciferase reporter, inverse agonism; at 3.6 µM; active compounds read high
[3] = target: Steroidogenic factor 1 (Homo sapiens) (UniProt Q13285); test: SF1 (NR5A1) inverse agonists, counter-screen for LRH-1 inverse agonist project, cell-based, luminescence, high throughput (AID 651614; in the data active = inhibition above about 44%;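 also: cells cotransfected with StAR promoter reporter and SF1 expression vector; 0% = vehicle on cells with receptor and 100% = vehicle on cells lacking receptor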); conditions: cell-based SF1 luciferase reporter, at 3.6 µM, active compounds read high
[4] = VP16 transactivation reporter inhibitors, counter-screen for LRH-1 inverse agonist project, cell-based, luminescence, high throughput (AID 651615); conditions: Gal4-VP16 luciferase reporter cells, at 3.6 µM, active compounds read high

Sequence of Nuclear receptor subfamily 5 group A member 2 (Homo sapiens) (O00482 whole entry, looked up): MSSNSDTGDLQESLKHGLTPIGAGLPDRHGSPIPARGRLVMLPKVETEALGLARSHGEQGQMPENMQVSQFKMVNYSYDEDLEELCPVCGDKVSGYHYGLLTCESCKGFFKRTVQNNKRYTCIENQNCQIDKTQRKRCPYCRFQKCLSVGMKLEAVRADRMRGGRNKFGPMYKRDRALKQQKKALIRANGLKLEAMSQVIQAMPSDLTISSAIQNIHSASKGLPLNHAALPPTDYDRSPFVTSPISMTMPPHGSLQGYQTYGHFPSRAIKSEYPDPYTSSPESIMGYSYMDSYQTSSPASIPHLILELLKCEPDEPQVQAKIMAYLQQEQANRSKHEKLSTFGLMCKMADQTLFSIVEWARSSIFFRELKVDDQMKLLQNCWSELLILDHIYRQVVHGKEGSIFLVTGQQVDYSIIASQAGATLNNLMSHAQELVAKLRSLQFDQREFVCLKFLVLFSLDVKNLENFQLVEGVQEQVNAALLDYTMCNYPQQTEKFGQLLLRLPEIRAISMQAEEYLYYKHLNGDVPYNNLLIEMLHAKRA
Sequence of Steroidogenic factor 1 (Homo sapiens) (Q13285 whole entry, looked up, the tested form may be a part): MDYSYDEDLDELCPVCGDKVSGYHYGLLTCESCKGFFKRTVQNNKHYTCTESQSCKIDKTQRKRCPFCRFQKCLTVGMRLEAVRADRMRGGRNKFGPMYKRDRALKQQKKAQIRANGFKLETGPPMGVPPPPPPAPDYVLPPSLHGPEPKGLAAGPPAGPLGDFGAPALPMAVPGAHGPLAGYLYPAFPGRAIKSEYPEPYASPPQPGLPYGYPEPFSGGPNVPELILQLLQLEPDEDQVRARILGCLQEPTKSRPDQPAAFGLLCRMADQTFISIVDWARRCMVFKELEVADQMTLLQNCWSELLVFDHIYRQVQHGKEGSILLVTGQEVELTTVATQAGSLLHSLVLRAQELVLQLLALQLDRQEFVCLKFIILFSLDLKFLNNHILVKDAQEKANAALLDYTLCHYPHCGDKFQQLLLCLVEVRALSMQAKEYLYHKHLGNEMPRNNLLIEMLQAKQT

Compound	inhibition [1]	inhibition [2]	inhibition [3]	inhibition [4]
O=C(CSc1ncn[nH]1)Nc1ccc(Cl)c(Cl)c1	18.4%	45.2% (active)	39%	20.6%
COc1cc(-c2cc(-c3ccc(O)cc3)nc(N)c2C#N)ccc1O	36.1% (active)	68.3% (active)	53.9% (active)	-133%
COc1cc(C(=O)NC2CCN(C)CC2)ccc1Nc1ncc2c(n1)N(C1CCCCC1)CCC(=O)N2C	60.6% (active)	54.4% (active)	40%	-159%
CN(C)c1ccc(S(=O)(=O)N2CCCCC2)cc1NC(=O)CCNC(=O)c1ccc(Cl)cc1	6.54%	3.72%	1.24%	-0.3%
Cc1cc(C)c2c(NC(=O)CCl)nn(C)c2n1	46.8% (active)	64.2% (active)	68.7% (active)	-39.7%
O=C(NCc1cccnc1)c1ccc(NC(=O)c2ccc(Br)cc2)cc1	70.9% (active)	75.9% (active)	91.9% (active)	18.5%
COc1ccc(-n2c(SCC(=O)NCc3ccco3)nc3sc4c(c3c2=O)CCN(C)C4)cc1	-6.62%	-2.89%	11%	-5.24%
O=C(Cc1c(Cl)cccc1Cl)Nc1ccncc1	16.9%	53.1% (active)	45.4% (active)	-10%
c1cncc(-c2nc(N3CCCCCC3)c3ccccc3n2)c1	20.8%	56.4% (active)	62.8% (active)	10.4%
CCCc1cc(=O)oc2cc3occ(C)c3cc12	-0.89%	42.1% (active)	37.8%	1.16%
Cc1cccc(NC(=O)COC(=O)CN2C(=O)c3ccccc3C2=O)c1C	7.19%	51% (active)	47.8% (active)	-15%
CCC(=O)N1CCN(c2cc(NCC3CCCO3)c(F)cc2[N+](=O)[O-])CC1 (stereo unspecified)	9.58%	43.8% (active)	50.7% (active)	0.55%
CCn1cc(CN(C)S(=O)(=O)c2ccc3ccccc3c2)c(C)n1	-0.8%	50.9% (active)	52.5% (active)	40.2% (active)
O=C(CSc1nccc(=O)[nH]1)Nc1ccc(N2CCOCC2)cc1	4.42%	61.3% (active)	47.8% (active)	-3.99%
S=C(Nc1cccnc1)Nc1cccc2cnccc12	9.29%	17.3%	26.2%	17%
O=C(COc1cc2oc(=O)cc(-c3ccccc3)c2cc1Cl)NCCN1CCOCC1	10.4%	40.5%	35.4%	-2.31%
Cc1ccccc1C(=O)O/N=C/c1c(N2CCOCC2)n(C)c2ccccc12	76.4% (active)	84.3% (active)	91.4% (active)	58.8% (active)
Cc1onc(-c2ccccc2Cl)c1-c1nc(-c2ccccn2)no1	17.1%	67.3% (active)	52.7% (active)	7.63%
O=C(c1ccccc1)N(NC(=O)C(O)(c1ccccc1)c1ccccc1)c1cccc(F)c1	-4.21%	61.5% (active)	53% (active)	30.2%
CCCc1cc(=O)oc2cc(C)cc(OCC(=O)NC3CC3)c12	2.08%	59.5% (active)	62.1% (active)	-6.08%
COCC(C)n1c(-c2ccc3c(c2)NC(=O)CO3)csc1=Nc1ccc(OC(F)F)cc1 (stereo unspecified)	10.3%	79.3% (active)	69.3% (active)	34.4% (active)
Cc1cc(C)c2nc(NC(=O)c3ccc([N+](=O)[O-])o3)sc2c1	-2.6%	50.8% (active)	53.7% (active)	-14.5%
C=CCn1c(CCNC(=O)c2cccs2)nnc1SCC(=O)Nc1cccc(Cl)c1C	8.38%	57.9% (active)	53.4% (active)	2.77%
CC(C)(C)c1ccc(C(=O)Nc2ccc(C(=O)NCc3cccnc3)cc2)cc1	82.1% (active)	90.4% (active)	93.2% (active)	61% (active)
COc1ccc(-c2nc(C(N)=O)c3[nH]c(=O)n(-c4cccc(Cl)c4)c3n2)cc1OC	20.8%	57.3% (active)	56.5% (active)	-5.48%
O=C(CCl)N(c1ccc(Cl)cc1)c1c[nH]c2ccccc12	25.4%	67.1% (active)	58% (active)	30.4%
O=C(Sc1cccc2cccnc12)c1ccccc1Br	86.8% (active)	92.1% (active)	85.5% (active)	88% (active)

Compound	inhibition [1]	inhibition [2]	inhibition [3]	inhibition [4]
Nc1nc(-c2ccccc2)c(CCCOc2ccc(NC(=O)CBr)cc2)c(=O)[nH]1	15.7%	61.6% (active)	48.9% (active)	-15.6%
CCN1C(=O)c2cccc3c(NC(=O)c4cccc(N5C(=O)CCC5=O)c4)ccc1c23	21.9%	51.3% (active)	50.1% (active)	-48.1%
COCC1CCCN(C(=O)c2cc(COc3ccc4ncccc4c3)on2)C1 (stereo unspecified)	30.9% (active)	58.5% (active)	64.1% (active)	47.7% (active)
O=C1C=C(NCc2ccco2)C2(CCCCC2)O1	-2.64%	43.1% (active)	46.6% (active)	10.7%
COc1ccc(C2=Nn3c(nnc3-c3ccccc3OC)SC2)cc1OCC1CC1	49.1% (active)	60.4% (active)	62.8% (active)	24.6%
COc1cc(/C=N/NC(N)=S)ccc1OCC(=O)Nc1ccc(C)cc1	-3.71%	48.1% (active)	60% (active)	-1.66%
COc1ccc(-c2c(C)nn3c(NC4CCCC4)cc(C)nc23)cc1OC	25.9%	62.9% (active)	54.8% (active)	-3.44%
O=C(COC(=O)c1ccc(=O)n(Cc2ccccc2)n1)Nc1ccc2c(c1)OCCO2	11.8%	51.1% (active)	43.7% (active)	-13.9%
Cc1ccc(Sc2ccc(NC(=O)CCl)cc2)cc1C	0.02%	52.6% (active)	56.5% (active)	-14.4%
CCN(CC)c1ccc(NC(=O)CSc2nnc(N)s2)cc1C	-2.14%	57.1% (active)	51.4% (active)	-4.26%
Oc1[nH]c2ccccc2c1N=NC(=S)N1CCOCC1	74.8% (active)	78.3% (active)	80% (active)	55.2% (active)
O=C(CSc1nnc(CNC(=O)c2ccccc2F)o1)Nc1ccc2c(c1)OCCO2	10.5%	56.9% (active)	51.6% (active)	-7.98%
COc1ccc(CCNC(=O)CN2C(=O)NC3(CCCCC3C)C2=O)cc1 (stereo unspecified)	3.33%	66.3% (active)	66.7% (active)	-17%
NC(=S)NNc1cc(Cl)cc(Cl)c1	12.8%	50.1% (active)	40.4%	11.7%
CCOc1ccc(CCNC(=O)COC(=O)c2ccc(OC)c(OC)c2OC)cc1OCC	11.7%	53.8% (active)	55.5% (active)	-6.44%
Cc1cc(Cl)ccc1NC(=O)CN1C(=O)C(=O)N(C2CCCC2)C1=O	5.58%	50.9% (active)	43.8% (active)	1.38%
Cn1cccc1C(=O)OCC(=O)NCCCc1ccccc1	3.25%	54% (active)	44.4% (active)	-22%
O=C(Nc1cc(Cl)ccc1-n1cncn1)c1ccc([N+](=O)[O-])o1	27%	61.9% (active)	61.8% (active)	-24.7%
CC(=O)c1ccc(OC(C)C(=O)OCC(=O)NCCc2ccccc2)cc1 (stereo unspecified)	-2.97%	47.1% (active)	40.7%	7.05%
CCN(CC)c1ccc(C2=NNC(=O)CC2C)cc1[N+](=O)[O-] (stereo unspecified)	-14.3%	17%	21.7%	-1.3%
CS(=O)(=O)N1Cc2cc(C(=O)NCC3CC3)nc(-c3cccc(-c4cccnc4)c3)c2[C@@H]1CCO	8.47%	49.4% (active)	47.5% (active)	-12.3%
O=C(N/N=C/c1ccc([N+](=O)[O-])o1)c1ccc2c(c1)OCO2	37.2% (active)	78.3% (active)	91.2% (active)	-5.58%
CCn1c(=O)oc2cc(NC(=O)CCl)ccc21	44.4% (active)	64.4% (active)	65.9% (active)	-54.9%
Cn1c(SCC(=O)Nc2ccc(N3CCOCC3)cc2)nnc1-c1ccco1	0.8%	56.5% (active)	49.4% (active)	-17.8%
O=C(COC(=O)c1ccccn1)Nc1cccnc1Cl	3.58%	40.5%	39.4%	-6.21%
CO/N=C/C(=N\Nc1cc(OC)cc(OC)c1)C(=O)c1ccccc1	13.2%	63.4% (active)	58.3% (active)	0.16%
CSc1ccc(CNc2cccc3ccccc23)cc1	3.79%	35.3%	24.7%	-39.8%
